Results: PubChem BioAssay (NCI)
Compounds without any hit were thinned out: in the full panel of roughly 83,000, 20% have a hit.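 Step 1: grow cells in 96-well plates. Step 2: add test compound at a single concentration. Step 3: incubate 48 h. Step 4: record percent growth.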 A number with no mark means an inactive call. Activity calls are given as the source filed them. Rule for the calls: active = growth percent below 10; inactive = the rest.

Experiments:
Experiment in all cases: NCI-60 one-dose screen, 48 h (100 = growth as untreated, 0 = no growth, -100 = all killed)
Details in all cases: 10 µM unless noted
NCI-H226 lung = system: NCI-H226 lung
NCI-H322M lung = system: NCI-H322M lung
HOP-62 NSCLC = system: HOP-62 NSCLC
NCI-H460 lung = system: NCI-H460 lung
HOP-92 NSCLC = system: HOP-92 NSCLC
NCI-H522 lung = system: NCI-H522 lung
A549/ATCC NSCLC = system: A549/ATCC NSCLC
786-0 renal = system: 786-0 renal
COLO 205 colon = system: COLO 205 colon
DU-145 prostate = system: DU-145 prostate
K-562 leukemia = system: K-562 leukemia
MALME-3M melanoma = system: MALME-3M melanoma
MDA-MB-231 breast = system: MDA-MB-231 breast
RXF 393 renal = system: RXF 393 renal
SF-268 CNS = system: SF-268 CNS
SF-295 CNS = system: SF-295 CNS
SF-539 CNS = system: SF-539 CNS
UACC-257 melanoma = system: UACC-257 melanoma
M14 melanoma = system: M14 melanoma

SMILES	growth (NCI-H226 lung)	growth (NCI-H322M lung)	growth (HOP-62 NSCLC)	growth (NCI-H460 lung)	growth (HOP-92 NSCLC)	growth (NCI-H522 lung)	growth (A549/ATCC NSCLC)	growth (786-0 renal)	growth (COLO 205 colon)	growth (DU-145 prostate)	growth (K-562 leukemia)	growth (MALME-3M melanoma)	growth (MDA-MB-231 breast)	growth (RXF 393 renal)	growth (SF-268 CNS)	growth (SF-295 CNS)	growth (SF-539 CNS)	growth (UACC-257 melanoma) [%]	growth (M14 melanoma)
O=C1NC(=O)c2c1c1c3cc(Br)ccc3[nH]c1c1oc3ccc(F)cc3c21	-0.591% (active)	-11.8% (active)	-42% (active)	-82.6% (active)	-53.2% (active)	-61.6% (active)	53.5%	-40.8% (active)	30.1%	-31.5% (active)	4.29% (active)	-31.1% (active)	-25.3% (active)	-47.7% (active)	-22.6% (active)	-64.3% (active)	-68.5% (active)	48.4	20%
COc1cccc(-c2c(C#N)c(-c3ccc(Cl)cc3)nc3n[nH]c(-c4ccc(Cl)cc4)c23)c1	47.8%	82.8%	53.8%	34.3%	-5.01% (active)	43.8%	41.9%	46.1%	3.25% (active)	58.5%	5.73% (active)	59.7%	–	39.3%	65.9%	64.5%	38.1%	54.4	36.8%
N#Cc1c(-c2ccc(Br)cc2)nc2n[nH]c(-c3ccc(Br)cc3)c2c1-c1ccc(C(F)(F)F)cc1	21.7%	43.1%	40.3%	3.96% (active)	-17.3% (active)	10.1%	27.4%	27.6%	-70.5% (active)	26.2%	-9.32% (active)	-14.5% (active)	–	46.7%	34.7%	1.6% (active)	54.2%	28.5	29.2%
COc1ccc(C(=O)/C=C/c2cc3c(cc2Br)OCO3)cc1S(N)(=O)=O	13.5%	6.66% (active)	-38.4% (active)	-0.316% (active)	15.4%	-46.3% (active)	0.453% (active)	-40.4% (active)	-69% (active)	-0.788% (active)	–	23.8%	23.7%	-58.2% (active)	18.1%	-22.8% (active)	-89.2% (active)	63.6	-71.2% (active)
COc1cc(OC)cc(-c2cc3ccc(N(C)C)cc3c(=O)[nH]2)c1	23%	52.9%	53%	9.42% (active)	94.2%	-19.2% (active)	24.4%	29.9%	-44.8% (active)	21.5%	–	59.3%	33.1%	80.5%	36.3%	16.2%	-1.21% (active)	75.7	10.7%
C#CCOc1ccc(/C=N/Nc2nc(-c3ccc(Cl)cc3)cs2)cc1OC	56.3%	89.3%	84.7%	68%	48.8%	47.5%	64.4%	69.2%	54.7%	81.5%	26.2%	91.6%	77.1%	27.1%	73.8%	77.4%	70.6%	45.5	61.1%
CCOC(=O)/C=C/c1cccc2c1C(=O)NC(C)(c1cc3cc(Br)ccc3oc1=O)N2 (stereo unspecified)	43.3%	88%	65.6%	46.1%	40.2%	29.1%	40.1%	59.4%	46.5%	49.6%	24.1%	71%	56%	35.6%	49.8%	36.7%	73.9%	64.6	42.4%
C#CCOc1cc(N(CC)CC)ccc1C(C(=O)NC(C)(C)C)N(C(=O)C1CCc2cc(F)ccc2O1)c1ccccc1Br (stereo unspecified)	63.8%	86.3%	73.3%	52.3%	–	47.6%	54.2%	59.4%	46.9%	74%	31.3%	77.4%	63%	81.6%	62.1%	62.8%	72.5%	60	55.5%
O=C(NNc1nc2cc(F)ccc2n2c(CN3CC4CNCC4C3)ccc12)c1ccncn1 (stereo unspecified)	7.23% (active)	30.8%	38.3%	5.26% (active)	34.5%	32.1%	17.8%	-2.41% (active)	10%	42.1%	–	22.5%	27.5%	64.1%	28.3%	2.58% (active)	-10.3% (active)	12.1	-15.6% (active)
N#Cc1c(-c2ccc(Cl)cc2)nc2n[nH]c(-c3ccc(Cl)cc3)c2c1-c1cccs1	54.1%	76.8%	62.8%	51.1%	15.7%	54.4%	54.9%	67.5%	53.2%	65.1%	16.9%	55.6%	–	58.2%	72.9%	63.6%	64.1%	58.1	64.6%
C#CCOc1ccc(/C=N/Nc2nc(-c3cc4cc(OC)ccc4oc3=O)cs2)cc1OC	14.2%	72.2%	71.9%	8.62% (active)	-0.0146% (active)	42%	10%	74.2%	63.6%	31.5%	34.7%	2.64% (active)	44%	-88.8% (active)	57.2%	41.2%	28.2%	54.7	42.2%
C#CCOc1cc(N(CC)CC)ccc1C(C(=O)NC(C)(C)C)N(C(=O)C1CCc2cc(F)ccc2O1)c1ccc(Br)cc1 (stereo unspecified)	81.2%	82.5%	77.1%	60.3%	89.6%	67.7%	65.1%	81.7%	59.1%	97.1%	41.1%	92.6%	61.6%	103%	92.8%	96.4%	81.1%	87.8	68.3%
O=C(c1ccccc1)c1ccc2nc(-c3cccc(Cl)c3)[nH]c2c1	105%	105%	107%	111%	111%	101%	104%	100%	116%	115%	98.1%	111%	102%	115%	106%	116%	94.9%	100	108%
C#CCOc1cc(N(CC)CC)ccc1C(C(=O)NC(C)(C)C)N(C(=O)C1CCc2cc(F)ccc2O1)c1ccccc1F (stereo unspecified)	34.4%	72.2%	49.5%	30.1%	18.6%	31.2%	35.2%	44.1%	12.9%	58.4%	17%	57.7%	53.4%	40.4%	38.4%	19.9%	50.7%	30.2	39%
COc1ccc(-c2nnc3ccc(N/N=C/c4ccc(C)cc4)nn23)cc1	54.6%	85.3%	70.4%	51.2%	18.9%	91%	33.4%	56.9%	79.9%	39.1%	–	91.3%	65.4%	62.2%	59.1%	56.9%	61.3%	106	83.5%
COC(=O)/C=C/c1cccc2c1C(=O)NC(C)(c1cc3ccccc3oc1=O)N2 (stereo unspecified)	63.1%	93.7%	72.4%	44.5%	50.7%	62%	67.9%	58.9%	63.1%	62.7%	56.6%	58.7%	76.3%	58.9%	82.3%	84.9%	73.2%	77.7	41.7%
